# Screening data (PubChem BioAssay)
# IDH1 R132H inh: qHTS for Inhibitors of mutant isocitrate dehydrogenase 1 (IDH1): qHTS; Isocitrate dehydrogenase [NADP] cytoplasmic (Homo sapiens), O75874; IDH1-R132H enzyme, NADPH consumption, diaphorase/resazurin fluorescence; Potency, µM (top dose mostly 76.6 µM), hits mostly inhibitors; actives 0.093% (n = 390,000); also: nearly all actives have a fitted effect of over 65% in size
#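 IDH1-R132H (0.5 ug/mL dispensed) in pH 7.5 Tris buffer was preincubated 30 min with compound, then given a substrate mix of 0.016 mM NADPH and 2 mM alpha-KG for 80 min at room temperature; remaining NADPH was read by diaphorase/resazurin fluorescence.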
# Mito fusion act: qHTS Assay for Small Molecule Inhibitors of Mitochondrial Division or Activators of Mitochondrial Fusion; S. cerevisiae fusion-defective mutant growth rescue, CellTiterGlo 48 h; Potency, µM (titrated, usually from 46.1 µM), actives largely listed as activators; actives 0.23% (n = 320,000); AID 485298, 2010; also: nearly all actives have a fitted effect of over 45% in size
#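 S. cerevisiae fusion-defective temperature-sensitive mutants (e.g. fzo1-1, mgm1-5) grown 48 h at 37C in YPEG (ethanol/glycerol non-fermentable) medium with 23 nl compound per well; growth rescue read as CellTiterGlo luminescence.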
# TrxR1 substrate: qHTS Assay for Substrates of Mammalian Selenoprotein Thioredoxin Reductase 1 (TrxR1): qHTS; purified TrxR1 substrate turnover, NADPH consumption readout; Potency, µM (highest dose often 114 µM); actives 0.01% (n = 390,000); AID 588456, 2011; also: nearly all actives have a fitted effect of over 50% in size
# Target sequence (O89049 whole entry, looked up): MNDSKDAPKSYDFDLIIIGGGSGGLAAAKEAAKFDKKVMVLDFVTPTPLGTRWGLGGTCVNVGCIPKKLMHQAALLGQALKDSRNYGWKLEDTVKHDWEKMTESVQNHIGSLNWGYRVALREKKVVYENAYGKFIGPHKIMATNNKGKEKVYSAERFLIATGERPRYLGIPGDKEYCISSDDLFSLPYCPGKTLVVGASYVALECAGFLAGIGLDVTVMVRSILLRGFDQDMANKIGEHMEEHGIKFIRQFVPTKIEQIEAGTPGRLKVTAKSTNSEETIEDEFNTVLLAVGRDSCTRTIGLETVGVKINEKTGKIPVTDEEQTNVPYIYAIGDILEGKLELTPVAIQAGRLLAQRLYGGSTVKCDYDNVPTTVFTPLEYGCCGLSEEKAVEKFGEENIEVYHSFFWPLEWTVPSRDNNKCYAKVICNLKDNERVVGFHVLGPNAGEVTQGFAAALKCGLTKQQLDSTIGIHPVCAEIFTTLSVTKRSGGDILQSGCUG
#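 Rat TrxR1, dispensed at 90 nM, was prereduced with 400 uM NADPH (final) for 5 min at ~22 deg C, then incubated with compound 15 min before 400 uM selenite. A first-read NADPH fluorescence drop versus no-compound background flagged substrates.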
# TrxR1 inh: qHTS Assay for Inhibitors of Mammalian Selenoprotein Thioredoxin Reductase 1 (TrxR1): qHTS; Thioredoxin reductase 1, cytoplasmic (Rattus norvegicus), O89049; recombinant rTrxR1, NADPH fluorescence consumption, selenite substrate; Potency, µM (titrated, usually from 114 µM), hits mostly inhibitors; actives 1% (n = 390,000); AID 588453, 2011; also: nearly all actives have a fitted effect of over 65% in size
#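 Rat TrxR1 (90 nM in the dispensed reagent) was pre-reduced with 400 uM NADPH for 5 min at room temperature, then incubated with compound for 15 min. After 400 uM selenite was added, NADPH fluorescence (Ex 340/Em 450 nm) was followed for 8 min.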
# Nrf2 block: Nrf2 qHTS screen for inhibitors; A549 ARE-Fluc reporter, luciferase luminescence, 18-24 h; Potency, µM (doses to about 46 µM), usual class: inhibitors; actives 2.1% (n = 360,000); AID 504444, 2011; also: nearly all actives have a fitted effect of over 60% in size
#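 A549 ARE_Fluc cells (5000/well, 5% FBS OPTI-MEM) pre-incubated 2 h, then treated with compounds 18-24 h at 37C/5% CO2 in concentration-response. CellTiter-Fluor viability read first; BugLite luciferase luminescence after 15 min at room temperature gives Nrf2 activity.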
# A549 tox-1: Nrf2 qHTS screen for inhibitors: counterscreen for cytotoxicity. A549 ARE-Fluc cells, CellTiter-Fluor viability, 18-24 h. Potency, µM (series often up to 46 µM), most hits filed as inhibitors. actives 0.16% (n = 390,000)
#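 Cytotoxicity counterscreen: CellTiter-Fluor fluorescence was measured in A549 ARE_Fluc cells after 18-24 h of compound exposure in a concentration series. The subsequent BugLite luminescent read reports ARE-luciferase activity.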
# FLuc enzyme inh: Nrf2 qHTS screen for inhibitors: Purified Fluc Biochemical Counterscreen for Hit Validation; shares compounds with Nrf2 block; purified firefly luciferase, luminescence inhibition; Potency, µM (highest dose often 57.5 µM), most hits filed as inhibitors; actives 4% (n = 1,400); AID 720522, 2013; also: nearly all actives have a fitted effect of over 65% in size
# A549 tox-2: Nrf2 qHTS screen for inhibitors: A549 ARE-Fluc Cytotoxicity Counterscreen for Hit Validation; A549 ARE-Fluc cells, cytotoxicity counterscreen; actives 2% (n = 1,400); shares compounds with Nrf2 block; Potency, µM (titrated, usually from 46.1 µM), usual class: inhibitors; AID 720523, 2013;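 also: cells exposed to compounds for 18 to 24 hours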
# Nrf2 ARE inh: Nrf2 qHTS screen for inhibitors: Nrf2 A549 ARE-Fluc Confirmation Assay for Hit Validation; shares compounds with Nrf2 block; A549 ARE-firefly luciferase reporter, luminescence; Potency, µM (series often up to 46.1 µM), hits mostly inhibitors; actives 74% (n = 1,400); also: nearly all actives have a fitted effect of over 65% in size
# Numbers stand for hits; - = inactive; ? = inconclusive; . = no result shown; [ ] = another dose, or the depositor's remark. The list is not random: actives were taken first. Their share in the collection is about 3.1%. Calls follow the shape of the dose curve; as a rule, active = well fitted curve in the direction sought with a large enough effect; inconclusive = small, poorly fitted or top-dose-only effect, or another doubt; inactive = no such curve, though single readings can be large; an effect the other way counts as inactive or inconclusive.
SMILES,IDH1 R132H inh,Mito fusion act,TrxR1 substrate,TrxR1 inh,Nrf2 block,A549 tox-1,FLuc enzyme inh,A549 tox-2,Nrf2 ARE inh
COc1ccc(Cn2c(CCC(=O)Nc3cccc(Cl)c3)nc3cccnc32)cc1,-,.,-,-,-,-,.,.,.
Cc1ccc(C2C(C#N)=C(N)SC(N)=C2C#N)cc1,-,-,-,?,-,-,.,.,.
COc1cc2ncnc(NCc3ccccc3)c2cc1OC,-,-,-,-,?,-,.,.,.
COc1ccc2c(c1)N(C)/C(=C/c1cccc[n+]1C)S2,-,-,-,-,3.26µM,16.4µM,-,?,4.11µM
Cc1cc(S(=O)(=O)Nc2ccc(-c3ccc(N4CCCCCC4)nn3)cc2)c(C)cc1Cl,-,.,-,-,.,-,.,.,.
CC(=NNc1nc2ccccc2o1)c1ncccn1,-,.,-,-,3.3µM,-,19µM,?,.
Cc1cc2sc3ccc(C#CC4(O)CCCCC4)cc3c(=O)c2cc1C,-,.,-,-,0.21µM,-,0.085µM,-,9.2µM
COc1ccc(Br)cc1CN(C)C(=O)Cc1ccc(OC)c(S(=O)(=O)N2CCOCC2)c1,-,-,-,-,8.2µM,-,-,-,-
CC(=O)c1sc2c(c1OC(=O)c1ccc(Cl)cc1Cl)c(=O)n(-c1ccccc1)c(=S)n2-c1ccccc1,-,?,-,-,3.3µM,?,-,?,.
CCCCOCCCNc1ncnc2c1[nH]c1ccccc12,-,-,-,-,9.2µM,-,-,-,12µM
O=c1cnnc(N/N=C/c2ccccn2)[nH]1,-,-,-,-,?,-,-,-,12µM
COc1ccc(C)cc1Nc1nc2c(S(=O)(=O)c3cc(C)ccc3C)nnn2c2ccsc12,-,.,-,-,-,-,.,.,.
COc1ccc(N2CC(NC(=O)C(c3ccccc3)c3ccccc3)CC2=O)cc1 (stereo unspecified),-,.,-,-,.,-,.,.,.
O=C(c1ccc(-c2cccc(C(F)(F)F)c2)o1)N1CCOCC1,-,-,-,-,.,-,.,.,.
Cc1nc(Nc2nc3ccccc3o2)nc2c1CCCC2,.,.,.,.,?,-,.,.,.
Nc1c(C(=O)Nc2ccc(Cl)cc2)sc2nc(N3CCOCC3)c3c(c12)CCCC3,-,-,-,-,?,-,.,.,.
CNc1cccc(S(=O)(=O)N2CCCN(S(=O)(=O)c3ccc4c(c3)OCCO4)CC2)c1,.,.,.,.,-,-,.,.,.
Oc1ccc(CCNc2ncnc3ccc(Cl)cc23)cc1,-,-,-,-,7.3µM,-,-,-,7.3µM
Cc1cnc2c(C)cccc2c1C,.,.,-,-,.,.,.,.,.
Cc1cccc(Nc2nc(N)c([N+](=O)[O-])c(NCc3ccco3)n2)c1,-,?,-,-,?,-,.,.,.
O=c1oc2ccccc2cc1-c1csc(Cc2nc(-c3ccc(Br)cc3)cs2)n1,-,-,-,-,2.9µM,-,-,-,.
CC1=C/C(=C/N(C)C)C(=O)O1,-,-,-,-,-,-,.,.,.
O=C1c2ccccc2C(=O)N1c1cccc2cnccc12,.,.,.,.,-,-,.,.,.
Nc1nc(Nc2cc(F)cc(F)c2)nc(NC2CCCC2)n1,.,.,.,.,-,-,.,.,.
O=C(Nc1ccc(Cl)cc1Cl)[C@@H]1CC=C[C@@H]2CCN(C3CC3)C(=O)[C@@H]21,.,.,-,-,.,.,.,.,.
SMILES,IDH1 R132H inh,Mito fusion act,TrxR1 substrate,TrxR1 inh,Nrf2 block,A549 tox-1,FLuc enzyme inh,A549 tox-2,Nrf2 ARE inh
COc1ccc(-c2nc(CN3CCN(c4ncnc5ccccc45)CC3)c(C)o2)c(OC)c1,-,-,-,?,8.2µM,?,-,-,8.2µM
CN(Cc1ccc(Cl)c(Cl)c1)C(=O)c1cccc(S(=O)(=O)N2CCN(Cc3ccccc3)CC2)c1,-,-,-,-,9.2µM,-,-,-,?
CCOc1cc(/C=N\NC(=O)c2ccc(NC(=O)C(C)(C)C)cc2)ccc1OC(=O)c1cccc(C)c1,-,-,-,-,5.2µM,-,-,-,15µM
COc1cccc(CN2Cc3cccc4c3[C@H](C=CC4)CC2=O)c1,.,.,-,-,.,.,.,.,.
COC(=O)c1c(C)oc2ccc(N(C(=O)c3ccncc3)S(=O)(=O)c3cc(C)c(C)cc3C)cc12,-,.,-,-,9.2µM,-,-,-,10.3µM
O=C(Nc1ccc(-c2nc3ccccc3s2)cc1)c1cc(-n2cnnc2)ccc1Cl,-,-,-,-,2.3µM,?,?,-,7.3µM
O=C1CC(N2CCN(C3CC(=O)N(CCc4ccccc4)C3=O)CC2)C(=O)N1CCc1ccccc1 (stereo unspecified),-,-,-,-,-,-,.,.,.
COc1ccccc1Nc1cc(C)nc2nc(-c3ccccc3)nn12,-,.,-,-,.,-,.,.,.
Clc1ccc(N2CCN(c3ncnc4c3nc3n4CCCC3)CC2)cc1,-,.,-,-,4.61µM,-,-,-,1.46µM
Cc1ccc(N(CC(=O)Nc2cc(C)cc(C)c2)S(=O)(=O)c2c(C)noc2C)cc1,-,-,-,-,7.31µM,?,-,-,11.6µM
Cc1ccc(-c2c[n+]3c(n2-c2ccccc2)SCC3)cc1,-,-,-,-,2.31µM,-,-,-,10.3µM
C/C(=N\Nc1ccc2nncn2n1)c1ccccn1,-,-,-,-,3.7µM,-,-,-,2.6µM
Cc1ccc(C(=O)N2CCc3cc(CNC(=O)COc4ccccc4)ccc32)cc1,-,.,-,-,.,-,.,.,.
